TGFb inhibitor = TGF-b pathway inhibition; HepG2 CAGA-GFP TGF-b/SMAD3 reporter, GFP fluorescence, 18 h; TGF-beta stimulated, 500 pg/mL final; Potency, µM (top dose mostly 46.1 µM), for the others: at the highest dose activity, negative = inhibition, most hits filed as inhibitors; actives 1.2% (n = 410,000); also: % is scaled to controls: 0 for no effect and ±100 for the full control effect; nearly all actives have a fitted effect of over 65% in size
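GFP signal (ex488/em500-530) from TGF-beta-stimulated HEPG2 CAGA-GFP cells, 500 pg/mL final, 18 h at 37 degrees C in DMEM plus 1% FBS, normalized to unstimulated and DMSO-stimulated controls.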
Nrf2 ARE act = Nrf2 pathway activation; Potency, µM (titrated, usually from 46.1 µM), for the others: top-dose activation, usual class: activators; AID 624171; AREc32 ARE-luciferase reporter (MCF7-derived line), luminescence, 24 h; actives 0.31% (n = 410,000); also: % of control where 0% means no effect; nearly all actives have a fitted effect of over 65% in size
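Steps: seed AREc32_Fluc cells (1000/well, 5% FBS OPTI-MEM); incubate overnight at 37 deg C; add 23 nL compound; incubate 24 hr; add Steady-Glo; hold 30 min RT; read luminescence.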
HepG2 tox = counter-screen for TGF-b inhibitors: cytotoxicity in HepG2 cells. HepG2 CAGA-GFP viability, ATP luminescence, 18 h. Potency, µM (titrated, usually from 46.1 µM), for the others: at the top dose activity change, negative = cytotoxicity, actives largely listed as cytotoxic. actives 0.76% (n = 410,000)
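CellTiter-Glo luminescence gave cytotoxicity after 18 hours at 37 degrees C. The cells were HepG2 CAGA-GFP in 1% FBS DMEM, stimulated with 500 pg/mL TGF-beta after compound addition. %Activity was normalised to no-cell wells (complete cell-killing) and DMSO (no toxicity), and curves were fitted and classified.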
A549 tox = counter-screen for Nrf2 inhibitors: cytotoxicity in A549 cells; A549 ARE-Fluc cells, CellTiter-Fluor viability, 18-24 h; Potency, µM (top dose mostly 46 µM), without a hit: at the highest dose activity change, negative = cytotoxicity, usual class: inhibitors; actives 0.16% (n = 390,000); AID 504648; also: % is scaled to controls: 0 for no effect and ±100 for the full control effect
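A549 ARE-Fluc cells in 5% FBS OPTI-MEM, 5000 cells/well, rested 2 h then exposed to compounds in concentration-response for 18-24 h at 37 °C. Viability by CellTiter-Fluor fluorescence (Ex 405/Em 525) after 30 min; luciferase luminescence (BugLite, 15 min, RT) read afterwards.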
Nrf2 block = Nrf2 pathway inhibition; A549 ARE-Fluc reporter, luciferase luminescence, 18-24 h; Potency, µM (highest dose often 46 µM), without a hit: at the top dose activity change, negative = inhibition, most hits filed as inhibitors; actives 2.1% (n = 360,000); AID 504444; also: % is scaled to controls: 0 for no effect and ±100 for the full control effect; nearly all actives have a fitted effect of over 60% in size
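Concentration-response testing used A549 ARE_Fluc cells at 5000 cells/well. Following an 18-24 h compound incubation, viability was read by fluorescence (Ex 405/Em 525) and luciferase output by luminescence.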
Starred values were filed as active, the others as inactive; ? = inconclusive; . = no result given; ! = a repeat was not active; [ ] = remark or other dose. This is a sample that favours compounds with a hit; in the whole collection about 3.6% have one here. Calls follow the shape of the dose curve; as a rule, active = well fitted curve in the direction sought with a large enough effect; inconclusive = small, poorly fitted or top-dose-only effect, or another doubt; inactive = no such curve, though single readings can be large; an effect the other way counts as inactive or inconclusive. Potency is read from the fitted curve at half-maximal effect.

SMILES	TGFb inhibitor	Nrf2 ARE act	HepG2 tox	A549 tox	Nrf2 block
Nc1ccc(/C=C/c2ccc3ncccc3c2)cc1	?	0%	7.1µM*!	-14%	?
CCNC(=O)c1c(NC(=O)c2nc(S(=O)(=O)CC)ncc2Cl)sc2c1CCCC2	1.4µM*	13%	4µM*	21µM*	21µM*
CC(C)n1c(O)c(/C=C2\C=NN=C2c2ccccc2)sc1=S	?	3%	16µM*	-16%	?
Cc1ccc(C(=O)NNC(=S)NC(=O)c2ccc(Cl)cc2Cl)cc1	?	0%	-29%	-20%	21µM*
CCn1nc(C)cc1-c1nnc(Sc2ncc([N+](=O)[O-])s2)n1C	2.8µM*	-4%	4µM*	?	-7%
CC(=O)Nc1ccc(NC(=O)c2cc([N+](=O)[O-])cc([N+](=O)[O-])c2)cc1	1%	0%[9.22 µM]	-15%	-1%	6%
CCOc1ccc2[nH]cc(C(=O)NCCc3ccccc3)c(=O)c2c1	?	5%	6%	10%	?
O=C(c1ccc(S(=O)(=O)c2ccccc2Cl)c([N+](=O)[O-])c1)N1CCN(Cc2ccccc2)CC1	?	19%	3%	?	18µM*
COc1ccc(N2CC(C(=O)Nc3ccc(S(=O)(=O)N4CCCCC4)cc3)CC2=O)cc1 (stereo unspecified)	0%	0%	-61%	-1%	21µM*
Cc1cccc(NC(=O)CSc2nc3ccccc3c(=O)n2C)c1C	-4%	-1%	2%	.	.
CN(C)CCCNc1ccc(-c2cc(Nc3cccc(Cl)c3)ncn2)cn1	?	3%	-40%	1%	0%
Cc1nn(C)cc1C(=O)Nc1cc(Oc2ccc(Cl)cc2)cc([N+](=O)[O-])c1	10%	-1%	-3%	?	.
CCCC(=O)NC(c1ccc(OC)cc1)c1ccc2cccnc2c1O (stereo unspecified)	?	5%	-9%	?	?
Nc1ccc(C(=O)OCc2nc3ccccc3[nH]2)cc1	-8%	0%	3%	-6%	-3%
O=S(Cc1ccc(Br)cc1)Cc1nnc(SCc2ccc(Cl)cc2)n1-c1ccccc1 (stereo unspecified)	0%	3%	-32%	?	16µM*
CCN(C(=O)C(C)N1C(=O)/C(=C/c2ccco2)SC1=S)C1CCS(=O)(=O)C1 (stereo unspecified)	-27%	25%	-18%	15µM*	?
Nc1ncnc2oc(-c3ccoc3)c(-c3ccco3)c12	?	.	-12%	-1%	?
CN(C)S(=O)(=O)c1ccc(NC(=O)CNc2cc(S(=O)(=O)N3CCCC3)ccc2OCC(F)(F)F)cc1	?	0%	-2%	-1%	-15%
CCCCCCn1nc(C(=O)OCC(=O)c2c(N)n(C)c(=O)n(C)c2=O)c2ccccc2c1=O	?	-1%	-20%	-4%	23µM*
CCCC(C)C(=O)Nc1nc(C)c(-c2csc(Nc3ccc(Cl)cc3)n2)s1 (stereo unspecified)	-5%	4%	-9%	-12%	15µM*
Cc1sc2ncnc(SCc3ccco3)c2c1C	-4%	3.2µM*	1%	9%	-9%
COc1cc(S(=O)(=O)N2CCOCC2)ccc1NC(=O)COC(=O)C12CC3CC(CC(C3)C1)C2	6%	-1%	-10%	-2%	10%
CCc1ccc(OCC(=O)N(Cc2cccs2)c2ccc(Cl)cc2)cc1	16µM*	6%	-33%	5%	-18%
CCOc1cc(C=C(C(=O)OC)C(=O)OC)ccc1OCc1ccc([N+](=O)[O-])cc1	13µM*	-3%	-52%	?	18µM*
CC(=O)Nc1cc(-c2cccc(F)c2)cn2c(-c3ccc(F)c(Cl)c3)cnc12	18µM*	10%	-46%	.	.
SMILES	TGFb inhibitor	Nrf2 ARE act	HepG2 tox	A549 tox	Nrf2 block
CCOc1ccc(S(=O)(=O)N2CCN(S(=O)(=O)c3ccc(C(C)=O)cc3)CC2)cc1	3%	0%	0%	4%	6%
O=C1C=CC(=C(c2ccc(O)cc2)c2ccc(O)cc2)C=C1	?	-3%	10µM*	23µM*	13µM*
COC(=O)C(NNc1ccc(F)cc1)(NC(=O)c1ccccc1)C(F)(F)F (stereo unspecified)	-1%	1%	-9%	-3%	23µM*
O=C(Cn1c(SCC(=O)Nc2ccc(F)cc2)nc2ccccc21)NCc1ccc(F)cc1	-25%	-1%	-58%	-3%	.
N#Cc1c(Cl)nsc1NC(=O)c1ccccc1	3.5µM*	3%	-41%	?	2.6µM*
Cc1cc(C)c(Cc2c(C)nc3c(C(=O)NCc4ccco4)cnn3c2C)c(C)c1	-14%	10%	-93%	?	18µM*
C/C(=N\Nc1cc(N2CCCCC2)nc(C)n1)c1ccc(Br)cc1	10µM*	15%	16µM*	-22%	?
Cc1ccccc1-c1noc(-c2ccccc2F)n1	-8%	8.9µM*	-8%	-1%	.
CCOC(=O)N1CCN(c2ncnc3scc(-c4ccc(Cl)cc4)c23)CC1	16µM*	7%	-26%	0%	?
O=C(/C=C/c1ccccc1)CC(O)(c1ccccc1)C(F)(F)F (stereo unspecified)	11µM*	-3%	-79%	?	?
CCC(CO)Oc1cc(NCc2ccc(O)cc2)c2ncn(C(C)C)c2c1 (stereo unspecified)	13%	3%	31%	-1%	-13%
CS(=O)(=O)c1ccc(C(=O)OCC(=O)Nc2ccc(OC(F)(F)F)cc2)cc1[N+](=O)[O-]	?	.	-105%	8%	21%
COc1ccc(-c2cccc(NS(=O)(=O)c3cc(C(F)(F)F)ccc3Cl)c2)nn1	?	5%	-8%	12%	.
CCN(c1ccccc1)S(=O)(=O)c1ccc2[nH]cc(C(=O)NCCOC)c(=O)c2c1	0%	0%	-12%	7%	3%
COc1ccc(CCN(C)c2ccc(S(=O)(=O)N3CCCC3)cc2[N+](=O)[O-])cc1OC	0%	4%	10%	-20%	?
CN(C)C(=O)C1=NOC2(C1)C(=O)Nc1ccccc12 (stereo unspecified)	.	-2%	.	.	.
O=C1CC(c2ccco2)CC(O)=C1C=Nc1cc(Cl)ccc1O (stereo unspecified)	-6%	10µM*	-44%	-8%	?
CC(C)(C)C1CCc2c(sc(N)c2C(N)=O)C1 (stereo unspecified)	-17%	4%	-2%	0%	-27%
O=C(COc1ccc(Cl)cc1Cl)NCC1(N2CCOCC2)CCCCC1	-16%	0%	5%	0%	23µM*
CN(C)S(=O)(=O)c1cccc(NC(=O)c2ccc(S(=O)(=O)N3CCCCC3)cc2)c1	-20%	2%	-19%	-4%	?
Cc1ccccc1-c1ccc(=O)n(CC(=O)Nc2ccc(S(=O)(=O)N(C)C)cc2)n1	6%	0%[9.22 µM]	-1%	-1%	-17%
FC(F)(F)C(F)(F)C(F)(F)c1nc2ccccc2[nH]1	-8%	.	-35%	.	.
COc1cc(-c2nc(C(=O)NC3CCCCC3)cc3c2[nH]c2ccccc23)cc(OC)c1OC	-2%	6%	-3%	-8%	9.2µM*
